{"source": "PubChem BioAssay (NCI)", "note": "This is part of a sample that, as a whole, favours compounds with a hit. Of some 79,000 tested, about 15% had one in any assay. Unmarked numbers belong to inactive results. No stated cut-off is given here; in the data, active means growth inhibition above about 70%; inactive means the rest.", "data": [{"assay": "NCI Yeast Anticancer Drug Screen. Data for the cln2 rad14 strain (AID 165);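 further: 0% = growth equal to vehicle treated cultures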", "conditions": "S. cerevisiae cln2 rad14 strain, at 50.0 µM, stronger effect = higher value", "how_it_was_run": "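cln2 rad14 yeast strain; compound exposure; growth inhibition read vs vehicle controls.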", "units": {"growth inhibition": "%"}, "values": [{"smiles": "Cc1ccc(S(=O)(=O)N/N=C/c2oc(-c3ccncc3)c(-c3ccncc3)c2[N+](=O)[O-])cc1", "growth inhibition": 27.8}, {"smiles": "O=C1C=C(Nc2cccnc2)c2ccccc2C1=O", "growth inhibition": 8.5}, {"smiles": "COc1ccc(-c2coc3cc(O)cc(O)c3c2=O)cc1", "growth inhibition": 31.7}, {"smiles": "Cn1cc(/C=C/C(=O)c2ccccc2[N+](=O)[O-])c2ccccc21", "growth inhibition": 18.1}, {"smiles": "C=CCOC(C)OCC=C", "growth inhibition": -23.5}, {"smiles": "O=c1[nH]nnc2ccccc12", "growth inhibition": 4.55}, {"smiles": "COc1ccc(C)c(C2=CCCCC2)c1", "growth inhibition": -6.55}, {"smiles": "C=CCc1ccc(O)c(OC)c1", "growth inhibition": 9.7}, {"smiles": "O=C1NCC2(CCN(Cc3ccccc3)CC2)N1c1ccccc1", "growth inhibition": 4.85}, {"smiles": "CN(C)c1nc2[nH]ncc2c(=O)[nH]1", "growth inhibition": -10.1}, {"smiles": "Cc1c(-c2ccc3c(c2)COC3)sc(N)c1C#N", "growth inhibition": 24.3}, {"smiles": "COc1ccc(NC(=O)CC(=O)N/N=C/c2ccc(N(CCC#N)S(=O)(=O)c3ccccc3)cc2)cc1", "growth inhibition": 8.15}, {"smiles": "CC12CC(=O)C3C(CCC4=CC(=O)CCC43C)C1CC=C2CC(=O)O", "note": "(stereo not drawn)", "growth inhibition": -3.85}, {"smiles": "COc1ccc(C2S/C(=C\\c3cccc(O)c3)C(=O)N2NC(=O)Cc2ccccc2)cc1", "note": "(stereo not drawn)", "growth inhibition": -46.5}, {"smiles": "CCS(=O)(=O)OCCOC", "growth inhibition": 57.6}, {"smiles": "O=C1C=C/C(=N/c2ccc(O)o2)c2ccccc21", "growth inhibition": 8.4}, {"smiles": "CCCN1CCc2c([nH]c3cc(OC)ccc23)C1C", "note": "(stereo not drawn)", "growth inhibition": 1.9}, {"smiles": "CC(C)=NC(C(=O)O)C(C)(C)S", "note": "(stereo not drawn)", "growth inhibition": -12.3}]}]}
